Only a selection was taken, and hits are over-represented in it overall.
Dicer inh: blocks human Dicer maturation of pre-miR-21. Q9UPY3. cat-ELCCA pre-miR-21 Dicer processing, chemiluminescence; active compounds read high. z-score at 25 µM. 47,000 compounds, 6% hits. AID 1347074; in the data active means z-score above about 3, passing the limit was not always enough;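 further: plate controls were vehicle for no effect and no enzyme for full effect; higher signal means more uncleaved substrate so more Dicer inhibition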
Active calls of the source: *.

SMILES	Dicer inh
CC(C)n1c(CCCO)nc2ccccc21	-0.69
COCCOC(=O)C1=C(C)NC2=C(C(=O)CCC2)C1c1coc2ccccc2c1=O (stereo not drawn)	4.8
COc1ccc(O)c(C2=NN3C(C2)c2ccccc2OC3c2cccs2)c1 (stereo not drawn)	11*
COc1cc(C2c3c(oc4ccc(F)cc4c3=O)C(=O)N2c2nccs2)ccc1O (stereo not drawn)	0.97
CN1C(=O)C(O)(CC(=O)c2ccc3c(c2)OCO3)c2ccccc21 (stereo not drawn)	1.8
O=C(O)CCSc1nc2ccccc2n1Cc1ccccc1	1.4
O=C(O)CNc1ncnc2ccccc12	3.6*
COc1ccc(/C(O)=C2\C(=O)C(=O)N(CCCN(C)C)C2c2ccc(C(C)(C)C)cc2)cc1 (stereo not drawn)	0.93
Cc1cc(=O)n2[nH]c(C(F)(F)F)c(-c3ccc(Br)cc3)c2n1	2
COc1cccc(N2C(=O)C3C4c5ccccc5C(c5ccccc54)C3C2=O)c1 (stereo not drawn)	3.7*
Cc1ccc(Nc2nc(-c3ccc(O)c(O)c3)cs2)nc1	2.1
CCOC(=O)NC(=O)/C(=C/NCc1ccco1)C(=O)OCC	-0.11
Cc1ccc(NC(=S)NNC(C)(C)C)cc1Cl	2.8
O=C(CSc1nnc(-c2ccncc2)o1)c1ccc(-c2ccccc2)cc1	1.9
COc1cccc(Cl)c1NC(=O)N1CCN(c2cc(C(F)(F)F)nc3ccccc23)CC1	0.14
CCc1ccc(-c2nc3cc(NS(=O)(=O)c4ccccc4)ccc3o2)cc1	2
O=C(C1Sc2nnc(-c3ccccc3)n2NC1c1ccc(F)cc1)N1CCCCC1 (stereo not drawn)	1.1
O=C(O)CCSc1n[nH]c(=O)[nH]c1=O	4.8*
CCOc1ccccc1Oc1c(C)oc2cc(O)ccc2c1=O	0.76
O=C(NCc1ccc(S(=O)(=O)Nc2ccc3c(c2)OCCO3)s1)c1ccccc1	3.2*
Clc1ccc(Cn2nnc(N3CCCCC3)n2)cc1	14
CN1C2C=C(N(CCc3ccccc3)C(=O)c3ccccc3)CC1CC2 (stereo not drawn)	3.1*
COC(=O)NC(=O)c1ccc(Oc2ccc(C(F)(F)F)cc2[N+](=O)[O-])cc1	2.6
CCOC(=O)c1sc(NC(=O)CC)c(C(=O)OCC)c1C	-5.3
O=C(OCCS(=O)(=O)c1ccc(C(F)(F)F)cn1)c1ccc(Cl)cc1	-1.2
SMILES	Dicer inh
c1ccc(Cc2nnc3sc(-c4ccco4)nn23)cc1	-0.3
COc1ccc2oc(C(=O)c3ccc(Cl)cc3)c(N)c2c1	10
COc1ccc(-c2nc(Nc3c(C)n[nH]c3C)sc2C)cc1	-3.1
COc1ccc(Cc2nnc(N)o2)cc1OC	0.68
COC(=O)c1ccc(N2C(=O)C3C4C=CC(CC4)C3C2=O)cc1 (stereo not drawn)	-0.19
Cc1[nH]c2ccccc2c1C(=O)CSc1nnc(-c2ccco2)n1C	2.9
COc1c(Br)cc([N+](=O)[O-])c(OC)c1C(=O)NC(=O)Nc1c(Cl)cc([N+](=O)[O-])cc1Cl	1.1
O=c1c(Oc2ccccc2Cl)c(C(F)(F)F)oc2cc(O)ccc12	3.3*
CCN(CC)C(=O)C(C)N(C#N)c1nc(N(C)C)nc(N(C)C)n1 (stereo not drawn)	0.33
CC(C)(C)OC(=O)c1cccc(NC(=O)Nc2ccccc2)c1	-0.67
Cc1ccc2oc(=O)n(CCC#N)c2c1	-0.44
CCNC(=S)Nc1ccc(C(C)(C)C)cc1	0.04
O=C(Nc1cccc(Br)c1)c1cccs1	0.25
CCc1nc2nc(CSc3ccc(C)cc3)cc(=O)n2[nH]1	1.3
COc1ccc(-c2cc(OC(=O)c3ccccc3C)c3c(C)oc(C)c3c(=O)c2)cc1	6.7*
O=C(O)c1ccccc1C(=O)c1ccc(-c2ccccc2)cc1	-0.68
Cc1ccc(S(=O)(=O)Nc2ccnn2C)cc1	-1.1
Cn1ccnc1SCC(=O)Nc1ccc(F)cc1F	0.44
Cc1nccc(-c2cccc(NC(=O)c3ccc(N4CCOCC4)nc3)c2)n1	0.47
COc1ccc(C(=O)CC2(O)C(=O)Nc3ccc(Cl)cc32)c(OC)c1 (stereo not drawn)	8.2
Cn1c(=O)c(-c2ccccc2)c(OS(=O)(=O)c2ccc(Br)cc2)c2ccccc21	-1.4
Cn1nc(C(F)(F)F)c(-c2ccccc2)c1/N=C/c1cccc(C(F)(F)F)c1	0.17
CC(C)(C)c1ccc(C(=O)N/N=C(/C(=O)O)c2ccccc2)cc1	0.11
CN(C)c1ccc(NC(=O)c2cc(-c3ccc4c(c3)OCO4)nc3ccccc23)cc1	1.5
O=C(Nc1cc(Cl)cc(Cl)c1)Nc1cc(-c2ccccc2)[nH]n1	-1.4
SMILES	Dicer inh
COc1cccc(C2CC(c3ccc(F)cc3)Nc3nc(N)nn32)c1 (stereo not drawn)	-0.18
COc1ccccc1C1Oc2ccccc2C2CC(c3cccnc3)=NN21 (stereo not drawn)	2.4
CC1(C)NC(=O)N(CC(O)COc2ccc(Br)cc2)C1=O (stereo not drawn)	3.1*
Nc1ccc(Sc2nc3ccccc3s2)cc1	5.2*
Cn1c2c(c(=O)n(C)c1=O)CN(CCc1ccccc1)CN2	-3.7
CSc1ccc(C2c3c(oc4ccc(C)cc4c3=O)C(=O)N2c2ccccn2)cc1 (stereo not drawn)	-0.25
O=C1CC(=O)N2N=C(c3ccccc3)SC2=N1	0.35
CCCC1CCc2c(sc(NC(=O)CCCC(=O)O)c2C(N)=O)C1 (stereo not drawn)	0.31
O=C(c1ccccc1)N1CCN(C2=NS(=O)(=O)c3ccccc32)CC1	7
COc1cccc(/C=C2\SC(=S)NC2=O)c1OC	-0.91
COc1ccc(C2CC(c3ccc(C)cc3)Nc3nc(N)nn32)cc1OC (stereo not drawn)	0.21
Cc1ccccc1NC(=O)Nc1cc2ccccc2s1	-0.29
O=C1/C(=C/c2c(F)c(F)c(F)c(F)c2F)SC(=S)N1/N=C/c1ccc(Cl)cc1Cl	12*
Cc1nc(C)c(-c2ccn(C(=O)NC(C)C)n2)s1	-1.3
COC(=O)c1sc(N(C)C)c(C#N)c1-c1ccccc1	-0.43
O=C(Nc1nc2c(s1)CCc1ccccc1-2)c1ccc(F)c(Cl)c1	3.7*
CCOC(=O)c1nc(C)sc1-c1ccn[nH]1	0.07
CCOC(=O)c1nn(-c2ccc(C)c(Cl)c2)c(=O)c(C#N)c1C	-0.87
Cc1csc(NC(=O)COCC(=O)O)c1-c1nc2ccccc2s1	1.3
CCCn1c(NCc2cc(Cl)ccc2O)nc2ccccc21	1.7
Cn1c(-c2ccc(F)cc2)cnc1NCc1ccc(Br)cc1	3.7
COc1ccc(Oc2coc3cc(OC(=O)c4cccs4)ccc3c2=O)cc1	1.3
COC(=O)c1sc(N2C(=O)c3oc4ccccc4c(=O)c3C2c2cccc(O)c2)nc1C (stereo not drawn)	3.8*
Cn1c(=O)[nH]c(=O)c2c1nc(NCc1ccco1)n2CC(O)COc1ccccc1 (stereo not drawn)	-1.6
c1ccc(-c2nc3ccccc3nc2-c2ccccn2)nc1	-1.2
SMILES	Dicer inh
C=CCOC(=O)c1sc(N2C(=O)c3oc4ccc(C)cc4c(=O)c3C2c2ccc(F)cc2)nc1C (stereo not drawn)	-0.01
COC(=O)C(Cc1c[nH]c2ccccc12)NS(=O)(=O)c1ccc(CNC(=O)c2ccccc2)s1 (stereo not drawn)	-0.97
CN(C)c1ccnc2sc3c(N(CCO)CCO)ncnc3c12	3.3*
O=C1c2cccc3c(Sc4ccccc4)ccc(c23)C(=O)N1CCc1ccccn1	0.73
Cc1ccccc1OCc1nc(C#N)c(NCc2ccco2)o1	0.33
Cc1ccc(N2C(=O)CSC23C(=O)Nc2ccccc23)cc1 (stereo not drawn)	3.8*
O=C(Cn1cnc([N+](=O)[O-])n1)Nc1c(F)cc(F)cc1Br	-0.56
CS/C(NCc1cccnc1)=C(/C#N)C(=O)c1cccs1	1.6
